Our source for the inhibition values is PubChem BioAssay AID1626 (SRMLSC, 2009).

Screen size: about 220,000 compounds; about 2,000 (0.91%) were called active. Roughly 2% stayed inconclusive and do not appear here. These entries were drawn from the full list. Results with a measured potency or affinity are listed apart. A number with no mark means an inactive call. Rule as the data show it: inconclusive = inhibition above about 80% without an active follow-up result; inactive = below that; test concentration not stated here.

The test can be described thus: M. tuberculosis H37Rv growth inhibitors, H37Rv strain (AID 1626).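 Also: bacteria incubated seven days before Alamar blue readout; 0% = bacteria only wells and 100% = bacteria with antibiotic wells.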 Particulars: active compounds read high, concentration not given here.
As a reminder, the inhibition is the relative decrease from the control value, in per cent. As to `Cc1ccc(C(=O)COC(=O)CN2C(=O)C3C4CCC(C4)C3C2=O)cc1[N+](=O)[O-]` (centres undefined), the inhibition is 19.5%.

On to `Cc1ccc(CNC(=O)c2ccc(Cn3nc(C)c(Cl)c3C)o2)cc1`, for which the inhibition was 2.97%.

Regarding `COc1ccc(NC(=O)CCN2CCOCC2)c(OC)c1`, the inhibition was -3.47%.

As to `COc1ccc(-c2nc3ccccc3c(=O)n2CCOc2ccccc2C)cc1`, the inhibition was 0.63%.

Take `CC(C)c1cc(C(=O)O)c2ccccc2n1`: the inhibition was -2.96%.

With `Brc1ccc(-c2cn3c(n2)CCc2ccc4cccnc4c2-3)cc1`, the inhibition was -2.02%.

In the case of `COc1ccc(-n2c(-c3ccc(Br)cc3)c[n+]3c2CCC3)cc1`, the inhibition is 2.38%.

As for `COc1cc(/C=N/NC(=O)COc2cc(C)cc(C)c2)ccc1OS(=O)(=O)c1ccc(C)cc1`, the inhibition was 10.7%.

On to `CCc1ccc(CN(C)CC(=O)Nc2ccc3c(c2)CCC3)cc1`, for which the inhibition was 48%.

As to `CC(=O)Nc1ccc(NC(=O)COc2ccc3c(c2)CCC3)cc1`, the inhibition is 10.5%.

Turning to `COc1cccc(NC(=O)COc2ccc3c(c2)CCC3)c1`, the inhibition was 74.3%.

Regarding `COc1ccc(CC(=O)Nc2ccc3c(c2)CCC3)cc1`, the inhibition was 9.72%.

Regarding `Cc1cc(C(=O)Cn2nc(C(=O)O)c3ccccc3c2=O)c(C)n1CCc1ccc(F)cc1`, the inhibition is 3.54%.

As to `CC(C)OCCCNC(=O)Nc1cccc2ccccc12`, the inhibition was -3.82%.

With `CCOC(=O)c1c(NC(=O)COc2cccc3c2CCN(C)C3=O)sc2c1CCC2`, the inhibition was 31.8%.

`C/C(N)=C(/C#N)C(=O)COC(=O)c1ccccc1Oc1ccccc1`: the inhibition is -2.05%.

For `O=C(Nc1ccc(N2CCN(C(=O)c3ccc(Cl)cc3)CC2)cc1)c1ccc2c(c1)OCCO2`, the inhibition is -4.15%.

Regarding `O=C(Nc1ccc(N2CCN(C(=O)c3ccccc3)CC2)cc1)c1cc2ccccc2o1`, the inhibition was 9.58%.

For `O=C(Nc1ccc(N2CCN(C(=O)c3ccccc3)CC2)cc1)c1ccc(Br)o1`, the inhibition is 19.7%.

`O=C(Nc1ccc(N2CCN(C(=O)c3ccco3)CC2)cc1)c1ccccc1`: the inhibition is 7.16%.

In the case of `O=C(Nc1ccc(N2CCN(C(=O)c3ccco3)CC2)cc1)c1ccco1`, the inhibition is -0.76%.

In the case of `O=C(Nc1ccc(N2CCN(C(=O)c3ccc(Cl)cc3)CC2)cc1)c1cc2ccccc2o1`, the inhibition was -12.4%.

As to `Cc1ccc(-c2nn(-c3ccccc3)cc2/C=C/C(=O)OCC(=O)NC2CC2)o1`, the inhibition is 6.54%.

`Cc1cc(C)n(-c2ccc(C(=O)Nc3cccnc3Cl)cc2)n1`: the inhibition is -2.86%.

Consider `CS(=O)(=O)N1CCc2cc(NC(=O)c3ccc(Cl)cc3Cl)ccc21`, for which the inhibition is -3.19%.

Take `COc1ccc(/C=N/NC(=O)C2C3CCCCC32)cc1OC` (centres undefined): the inhibition was 1.66%.

With `CCOc1ccc(Br)cc1S(=O)(=O)Nc1ccc(C(=O)Nc2ccc(C)cc2)cc1`, the inhibition was 1.51%.

As to `CN1C(C(=O)NCC2CC2)CC2Cn3c(nc4cc5ccccc5cc43)C21` (centres undefined), the inhibition was -9.29%.

As to `N#CC(Nc1ccccc1)c1ccccc1OCc1ccccc1` (centres undefined), the inhibition was 5.52%.

`COc1ccccc1NC(C#N)c1ccccc1OCc1ccccc1` (centres undefined): the inhibition was 5.14%.

In the case of `CC(=O)n1c2ccccc2c2c1c1ccccc1n2C`, the inhibition is 6.42%.

Turning to `CC(C)OC(=O)CC1C(=O)NCCN1C(=S)NC(=O)c1ccccc1` (centres undefined), the inhibition is 3.87%.

Regarding `Cc1ccc(C)n1-c1ccc(N2CCOCC2)c(Br)c1`, the inhibition is 4.43%.

In the case of `COC(=O)c1ccc(C(=O)OC)c(NC(=O)CN2CCN(c3ccc(OC)cc3)CC2)c1`, the inhibition was 13.8%.

Turning to `COC(=O)c1ccc(C(=O)OC)c(NC(=O)CN2CCN(c3ccccc3OC)CC2)c1`, the inhibition is 72.2%.

In the case of `O=C1OCc2cc(N=Nc3c(O)[nH]c(=O)[nH]c3=O)ccc21`, the inhibition was -9.19%.

Turning to `COc1c(/C=N/NS(=O)(=O)c2ccc(C)cc2)c(CCN(C)C(C)=O)cc2c1OCO2`, the inhibition is -0.76%.

For `CCn1c(SCC(=O)c2cccs2)nnc1-c1ccco1`, the inhibition was -18.1%.

In the case of `Cc1cccc(Nc2nc(N)c([N+](=O)[O-])c(NCc3ccco3)n2)c1`, the inhibition was 22.5%.

Turning to `Nc1nc(Nc2ccc(Cl)cc2)nc(NCc2ccco2)c1[N+](=O)[O-]`, the inhibition was 18.8%.

As for `Cc1nn(C)c2c(=O)c(=O)c2n(C)[nH]1`, the inhibition is -3.16%.

`CC(C)CCNC(=O)c1onc(CSc2ccccc2)c1C(=O)NCCC(C)C`: the inhibition is 19%.

Consider `CCn1c(COc2ccc(C)cc2)nnc1SCC(=O)NNC(=O)c1ccc(OC)cc1`, for which the inhibition is 4.68%.

As for `S=c1[nH]nc(-c2cccnc2)n1/N=C/c1ccccc1`, the inhibition is -12.5%.

With `CCN1CCN(Cc2ccc(NC(=O)c3cc(NC(=O)N4CCNC4=O)cc(OC)c3)cc2C(F)(F)F)CC1`, the inhibition was -1.27%.

For `CCN1CCN(Cc2ccc(NC(=O)c3cc(NC(=O)c4ccc5n[nH]nc5c4)cc(OC)c3)cc2C(F)(F)F)CC1`, the inhibition was -1.88%.

As for `CCN1CCN(Cc2ccc(NC(=O)c3ccc(C)c(NC(=O)c4ccc5n[nH]nc5c4)c3)cc2C(F)(F)F)CC1`, the inhibition was -11%.

For `CCN1CCN(Cc2ccc(NC(=O)c3cc(NC(=O)c4nccnc4N)cc(OC)c3)cc2C(F)(F)F)CC1`, the inhibition is 6.4%.

Regarding `CCN1CCN(Cc2ccc(NC(=O)c3cc(NC(=O)c4ccno4)cc(OC)c3)cc2C(F)(F)F)CC1`, the inhibition is 14.6%.

`CCN1CCN(Cc2ccc(NC(=O)c3ccc(C)c(NC(=O)c4ccnnc4)c3)cc2C(F)(F)F)CC1`: the inhibition is -3.04%.

For the molecule `Cc1cc(C)cc(NC(=O)CN2C(=O)NC(C)(c3ccccc3)C2=O)c1` (centres undefined), the inhibition was 1.34%.

For the molecule `COc1ccc(-c2nn(-c3ccccc3)cc2/C=C2/SC(=S)N(Cc3ccco3)C2=O)c(C)c1`, the inhibition was -0.21%.

`Cc1sc(NC(=O)c2ccccc2F)c(CN2CCCCC2)c1C`: the inhibition was 7.51%.

For `CCOc1ncccc1C(=O)OCC(=O)c1ccccc1`, the inhibition was -3.62%.

Consider `COc1ccc(CNC(=O)COC(=O)C2=COCCO2)cc1`, for which the inhibition is 46.3%.

With `CCN(CC(=O)Nc1ccc(NC(C)=O)cc1)CC(=O)Nc1ccccc1C(=O)c1ccccc1`, the inhibition is 2.54%.

For the molecule `CC(=O)c1ccn(S(=O)(=O)c2ccccc2)c1`, the inhibition is 4.75%.

With `CC1(C)Cc2c(cnn2-c2ccccc2)-c2c1c1ccccc1n2CC(O)CCl` (centres undefined), the inhibition is 2.97%.

Consider `CC1(C)Cc2c(cnn2-c2ccccc2)-c2c1c1ccccc1n2CC(O)CBr` (centres undefined), for which the inhibition is 8.54%.

With `O=C(Nc1ccc(Cl)cn1)c1ccc(-c2ccc(Cl)c(Cl)c2)o1`, the inhibition was 9.55%.

For `COc1cc2nc(-c3ccccc3)nc(N3CCCC3)c2cc1OC`, the inhibition is 7.03%.

Consider `COc1cc2nc(Cl)nc(N3CCCCC3)c2cc1OC`, for which the inhibition was 1.6%.

Regarding `O=c1c2ccccc2nc(SCc2ccncc2)n1CC1CCCO1` (centres undefined), the inhibition was 4.12%.

Regarding `O=C(Nc1ccc(F)cc1F)Nc1ccc(F)cc1F`, the inhibition was -3.43%.

Consider `O=C(Nc1ccccc1)Nc1csc2ccccc12`, for which the inhibition was 14.7%.

Turning to `CSc1ccccc1NC(=O)Nc1ccc(F)c(Cl)c1`, the inhibition is 1.15%.

For `O=C(Nc1ccc(F)cc1)Nc1csc2ccccc12`, the inhibition is 57.9%.

For the molecule `CCc1ccc(C2C3=C(CC(C)(C)CC3=O)OC3=C2C(=O)CC(C)(C)C3)cc1`, the inhibition is -1.37%.

On to `O=c1[nH]c(/C=C\c2cccnc2)c([N+](=O)[O-])c(=O)[nH]1`, for which the inhibition was -10.6%.

For `C/C=C/C(=O)OCC(=O)Nc1nc2ccc(C)cc2s1`, the inhibition was -7.77%.

With `COc1cccc(C(=O)NNC(=O)C2CC(C)=C(C)CC2C(=O)O)c1` (centres undefined), the inhibition was -6.84%.

For the molecule `O=C(NC1CCSC1=O)c1ccc(Oc2ccc(F)cc2)nc1` (centres undefined), the inhibition was 0.17%.

On to `CCCn1nc2cc(C(=O)NCC34CC5CC(CC(C5)C3)C4)ccc2c1OCC`, for which the inhibition was 5.26%.

With `COc1ccc(Br)cc1CNC(=O)C1CCN(S(=O)(=O)N2CCCC2)CC1`, the inhibition was -4.95%.

As for `CCS(=O)(=O)c1ccc(N=Nc2ccc(O)c3ncccc23)c(OC)c1`, the inhibition is -3.16%.

On to `Cc1cccnc1NCc1ccc(O)c2ncccc12`, for which the inhibition is -8.13%.

With `Cc1ccc(NCc2ccc(O)c3ncccc23)cc1C`, the inhibition was 9.65%.

Consider `Oc1ccc(N=Nc2ccc3c(c2)OCCO3)c2ncccc12`, for which the inhibition was 41%.

Turning to `COc1ccccc1N=Nc1[nH]c2ccc(C)cc2c1O`, the inhibition was 9.9%.

Take `Cc1ccccc1NCc1ccc(O)c2ncccc12`: the inhibition was 5.07%.

On to `Cc1ccc(S(=O)(=O)Nc2ccc(O)c3ncccc23)cc1`, for which the inhibition is -2.86%.

Take `CCS(=O)(=O)c1ccc(OC)c(N=Nc2ccc(O)c3ncccc23)c1`: the inhibition was 4.79%.

In the case of `Cc1ccc(-c2nc(C=Nc3cccc(C)c3)c(O)o2)cc1`, the inhibition was 1.48%.

For `CCn1c(SCC(=O)Nc2cc(C)on2)nnc1-c1c[nH]c2ccccc12`, the inhibition is -1%.

`CSc1ccccc1NC(=O)COC(=O)c1ccccc1Cc1ccccc1`: the inhibition is 7.08%.

With `N#CC1=C2N=C(N)c3ccccc3N2C2=C(C(=O)CCC2)C1c1ccc(Cl)cc1` (centres undefined), the inhibition was -9.07%.

On to `Cc1ccc(C(=O)Nc2ccc(N3CCN(S(C)(=O)=O)CC3)cc2)cc1C`, for which the inhibition was -8.49%.

As for `C=CCOc1ccc(/C=C2\C(=N)N3N=C(S(=O)(=O)CC)SC3=NC2=O)cc1OC`, the inhibition was -2.08%.

`O=C(c1ccco1)N1CCN(CCCCN2C(=O)c3ccccc3C2=O)CC1`: the inhibition was -5.13%.

With `CC1CN(C(=O)c2cc(F)c(F)cc2Cl)CC(C)O1` (centres undefined), the inhibition was -4.24%.

For `Fc1ccc(C(OCCN2CCCC2)c2ccc(Br)cc2)cc1` (centres undefined), the inhibition was 11.1%.

Turning to `c1ccc(C(OCCN2CCNCC2)c2ccccc2)cc1`, the inhibition was -7.41%.

With `Clc1ccccc1CN1CCN(CCCc2ccccc2)CC1`, the inhibition was 6.37%.

`Fc1ccc(C(OCCN2CCCC2)c2ccc(F)cc2)cc1`: the inhibition was 3.27%.
